# In PubChem BioAssay (NCATS):
# Results filed as inconclusive are left out. Unmarked numbers belong to inactive results. The source made the active and inactive calls. Unless noted, the call rests on the fitted dose curve.
# Target: Cytochrome P450 2C9 (Homo sapiens) (UniProt P11712)
# Test: Cytochrome P450 family 2 subfamily C member 9 (CYP2C9) small molecule antagonists: luciferase biochemical (cell-free) qHTS assay (AID 1645842; active means well fitted inhibition curve with a large enough effect in the repeat runs; further: nearly all actives have a fitted effect of over 55% in size)
# Conditions: P450-Glo CYP2C9 enzyme assay, luciferin luminescence; series mostly up to 57.4 µM; activity change, negative = inhibition: at the top concentration
# How it was run: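 P450-Glo CYP2C9 system: proluciferin substrate with enzyme in mix containing 0.4% BSA, 10 min at room temperature, then NADPH regeneration solution added and incubated 1 h at 37C. Detection reagent stopped reaction; luminescence read after 20 min as RLU.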
# On the % scale 0 is the no-effect control and ±100 the full control effect; potency means the concentration at half of the fitted maximal effect.
# Cytochrome P450 2C9 (Homo sapiens), sequence (P11712 whole entry, looked up): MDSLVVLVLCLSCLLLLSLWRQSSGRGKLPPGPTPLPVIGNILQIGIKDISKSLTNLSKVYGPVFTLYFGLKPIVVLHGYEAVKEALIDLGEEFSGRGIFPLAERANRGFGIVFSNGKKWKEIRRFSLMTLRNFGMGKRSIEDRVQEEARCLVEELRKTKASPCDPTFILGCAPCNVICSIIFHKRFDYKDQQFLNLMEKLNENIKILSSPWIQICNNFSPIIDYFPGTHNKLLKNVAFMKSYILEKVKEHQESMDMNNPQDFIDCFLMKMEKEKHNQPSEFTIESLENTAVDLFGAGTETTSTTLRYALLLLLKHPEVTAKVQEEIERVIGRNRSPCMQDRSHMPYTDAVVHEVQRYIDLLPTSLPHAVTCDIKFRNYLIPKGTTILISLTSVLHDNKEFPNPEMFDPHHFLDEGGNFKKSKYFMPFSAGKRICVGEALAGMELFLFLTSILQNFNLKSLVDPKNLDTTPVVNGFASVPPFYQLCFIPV
SMILES,Potency,"activity change, negative = inhibition"
CCCN(CCC)C(=O)Cc1c(-c2ccc(Cl)cc2)nc2ccc(Cl)cn12,12.3 µM (active),–
CCOP(=S)(OCC)Oc1ccc2c(C)c(Cl)c(=O)oc2c1,6.92 µM (active),–
CCCCCCCCCCCCCCCCCC(=O)O,–,4.55%
Clc1ccc(C(c2ccc(Cl)cc2)C(Cl)(Cl)Cl)cc1,2.19 µM (active),–

# Test system: not listed separately
# Test: Confirmatory qHTS to identify inhibitors of SARS-CoV-2 cell entry (AID 1645844); further: nearly all actives have a fitted effect of over 45% in size
# Conditions: SARS-CoV-2 pseudotyped particle cell entry, luciferase; series mostly up to 57.2 µM; activity, negative = inhibition: at the top concentration
# How it was run: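 HEK293-ACE2, overnight seeding; cpd 1 h, 37C/5% CO2; + SARS-CoV-2-S MLV PP (Wuhan-Hu-1, ΔC19); 48 h; Bright-Glo luminescence. Data normalised to S PP and bald PP wells.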
SMILES,Potency,"activity, negative = inhibition"
Cc1nc2ccc(CN(C)c3ccc(C(=O)N[C@@H](CCC(=O)O)C(=O)O)s3)cc2c(=O)[nH]1,0.0271 µM (active),–
O=C1CN(/N=C/c2ccc([N+](=O)[O-])o2)C(=O)N1,21.5 µM (active),–
CNCCC=C1c2ccccc2CCc2ccccc21,21.5 µM (active),–
Cc1cc(NS(=O)(=O)c2ccc(N)cc2)nc(C)n1,–,-10.8%
CCOc1ccc2nc3cc(N)ccc3c(N)c2c1,24.1 µM (active),–
C[n+]1c2cc(N)ccc2cc2ccc(N)cc21 (tested in a mixture with another compound),6.07 µM (active),–
CC(C)OC(=O)OCOP(=O)(CO[C@H](C)Cn1cnc2c(N)ncnc21)OCOC(=O)OC(C)C,0.0152 µM (active),–
Cc1cc2c(cc1CC(=O)c1sccc1S(=O)(=O)Nc1onc(C)c1Cl)OCO2,–,0%
Oc1ccc(Cl)c2cccnc12,2.71 µM (active),–
COC(=O)C1=C(C)NC(C)=C(C(=O)OCC(C)=O)C1c1ccccc1[N+](=O)[O-] (stereo not drawn),34.1 µM (active),–
CCCCCCNC(=O)n1cc(F)c(=O)[nH]c1=O,8.57 µM (active),–
CCN(CC)C(C)CN1c2ccccc2Sc2ccccc21 (stereo not drawn),0.0383 µM (active),–
Cc1c(C)c2c(c(C)c1O)CCC(C)(COc1ccc(CC3SC(=O)NC3=O)cc1)O2 (stereo not drawn),34.1 µM (active),–
COc1cccc2c1C(=O)c1c(O)c3c(c(O)c1C2=O)C[C@@](O)(C(=O)CO)C[C@@H]3O[C@H]1C[C@H](N)[C@@H](O)[C@H](C)O1,0.0961 µM (active),–
Nc1nc2[nH]cc(CCc3ccc(C(=O)N[C@@H](CCC(=O)O)C(=O)O)cc3)c2c(=O)[nH]1,1.92 µM (active),–
CN1[C@@H]2CC[C@H]1CC(OC(c1ccccc1)c1ccccc1)C2 (stereo partly drawn),6.81 µM (active),–
CC(C)=CCC/C(C)=C/CC/C(C)=C/CCC(=O)OC/C=C(\C)CCC=C(C)C,9.61 µM (active),–
Cc1ccc(Nc2nccc(N(C)c3ccc4c(C)n(C)nc4c3)n2)cc1S(N)(=O)=O,21.5 µM (active),–
Nc1ccn([C@@H]2O[C@H](CO)[C@@H](O)C2O)c(=O)n1 (stereo partly drawn),4.29 µM (active),–
